Pf growth 48h – inhibits P. falciparum growth in the first generation, 48 h; P. falciparum luciferase growth in erythrocytes, 48 h; Potency, µM (top dose mostly 28.7 µM), inactives show at the highest dose activity change, negative = inhibition, most hits filed as inhibitors; actives 5.9% (n = 310,000)
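In quantitative HTS format, infected erythrocytes bearing luciferase-reporter parasites were treated for a single generation at 37 C. Luminescence after adding detection reagent served as the growth measure.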
HCV inhibitor – inhibitors of hepatitis C virus infection | Potency, µM (top dose mostly 41.8 µM), inactives show top-dose activity change, negative = inhibition, usual class: inhibitors | actives 3.4% (n = 340,000) | Huh7.5.1 HCVcc-Cre infection, luciferase reporter, 44 h
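Cells (1,000/well) were plated 4 h before compound, then infected with HCVcc-Cre virus (~0.5 moi). After 44 h further culture, infection was read as luciferase luminescence following a 15 min substrate incubation at room temperature.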
Pf growth 96h – P. falciparum growth inhibition at 96 hours. Potency, µM (series often up to 28.7 µM), for the others: at the highest dose activity change, negative = inhibition, most hits filed as inhibitors. P. falciparum luciferase reporter growth, 96 h. actives 6.9% (n = 320,000). AID 504834
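Plates of compound plus infected erythrocytes (2% hematocrit, 0.05% parasitemia final) incubate 96 hours, 37 C, 5% CO2. Detection reagent added; reduced luminescence from the parasites' luciferase reporter flags inhibition.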
AMA1-RON2 inh – AMA1-RON2 (P. falciparum) interaction inhibition. AlphaScreen AMA1-biotinylated RON2 peptide binding. Potency, µM (doses to about 58.2 µM), inactives show top-dose activity change, negative = inhibition, usual class: inhibitors. actives 0.2% (n = 360,000);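 also: 0% = vehicle wells and -100% = peptide control; nearly all actives have a fitted effect of over 45% in size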
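AMA1 (3D7) with his tag at 25 nM final met compounds first, then biotinylated RON2 peptide at 25 nM; detection used donor plus acceptor beads, 10 µg/mL apiece, read by AlphaScreen after 30 min at room temperature.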
An asterisk follows results filed as active; ? = inconclusive; / = no result given; ! = not active in a repeat; [ ] = remark or other dose. Most compounds without a hit are left out; they make up all but 11% or so of the library. Calls follow the shape of the dose curve; as a rule, active = well fitted curve in the direction sought with a large enough effect; inconclusive = small, poorly fitted or top-dose-only effect, or another doubt; inactive = no such curve, though single readings can be large; an effect the other way counts as inactive or inconclusive. Unless noted, % is scaled to controls: 0 for no effect and ±100 for the full control effect; potency is read from the fitted curve at half-maximal effect.

SMILES	Pf growth 48h	HCV inhibitor	Pf growth 96h	AMA1-RON2 inh
COc1ccc(NC(=O)C2CCN(S(=O)(=O)c3cn(C)nc3C)CC2)cc1	7%	1%	?	-3%
COC(=O)c1ccc(C2c3[nH]c4ccccc4c3C[C@H]3C(=O)N(C)CC(=O)N23)cc1 (stereo not given in full)	?	7%	?	-18%
COc1ccc(N2c3ccccc3CN(Cc3ccccc3)CC2Cc2cc(OC)c(OC)c(OC)c2)cc1 (stereo not given)	/	/	/	11µM*
CCn1cc(C(=O)O)c(=O)c2cc(F)c(N3CCN(C(=S)NC(=O)c4ccc(F)c(F)c4)CC3)cc21	6.6µM*	14%	1%	94%
COc1cc(OC)c(OC)cc1C=O	/	11%	/	-2%
CC1(c2ccc([N+](=O)[O-])cc2)NC(=O)N(CC(=O)Nc2cccnc2Cl)C1=O (stereo not given)	4%	-21%	12µM*	-7%
CC1=Nc2cc(C(=O)N3CCCCC3)ccc2Sc2ccc(C)cc21	9.3µM*	-1%	32%	-7%
COc1ccccc1NS(=O)(=O)c1cc2c3c(c1)CC(=O)N3CCC2	9.3µM*	?	58%	-9%
O=C1c2c(O)cc(O)cc2O[C@H](c2ccc(O)c(O)c2)[C@H]1O	/	0.56µM*	/	-18%
Cc1ccc(C(=O)NC(=S)Nc2cccc3c(C)cc(C)nc23)cc1	?	-11%	12µM*	52%
Cc1ccc2nc(NC(=O)CN(C)S(=O)(=O)c3ccc(Br)s3)sc2c1	/	?	9.3µM*	-7%
COc1ccc2[nH]c(=O)c(CN(Cc3cccs3)S(=O)(=O)c3cccc4nsnc34)cc2c1	7.4µM*	10µM*!	-7%	-3%
COCCCNC1=C(C#N)C(=O)NC(c2cccs2)S1 (stereo not given)	/	/	/	26%
COc1ccc(N(CC(=O)N2CCc3ccccc32)S(=O)(=O)c2c(C)nn(C)c2C)cc1	/	-11%	8.3µM*	-9%
Cn1nccc1C(=O)Nc1ccc2c(c1)OCO2	129%	1%	14%	-2%
CCCn1c(CN2CCN(C(=O)c3ccco3)CC2)nc2cc(S(=O)(=O)N(C)C)ccc21	10µM*	-19%	9.3µM*	23%
Cc1ccc(-c2csc3ncn(-n4c(C)ccc4C)c(=O)c23)o1	13µM*	-21%	0.74µM*	6%
Cc1ccc(S(=O)(=O)Nc2cccc3cccnc23)c([N+](=O)[O-])c1	2.6µM*	?	1%	-8%
Cn1c(N)c(C(=O)CSc2nc(C3CC3)n(-c3ccccc3)n2)c(=O)n(C)c1=O	?	9%	?	10%
Cc1ccc(CN2CCN(/N=C/C(Br)=C\c3ccccc3)CC2)cc1	?	-10%	0%	?
O=C(NCc1cccc(Cl)c1)c1ccc2ccccc2n1	-9%	?	14%	8%
COc1ccccc1CN1C[C@@H]2C[C@@H](c3cccc(C)c3)N3CCC[C@@]23C1=O	?	-8%	10µM*	-5%
CCCS(=O)(=O)NC(=O)C1(C)CCN(C(=O)c2nc(C)oc2C)C1 (stereo not given)	/	/	/	2%
COc1ccc(NC(=O)CN(C)C(=O)c2oc3c(ccc4ccccc43)c2C)cc1	0.19µM*	?	0.19µM*	-5%
CCOC(=O)N1CCC(N2C(=O)c3ccccc3C2Nc2cc(C)cc(C)c2)CC1 (stereo not given)	?	-13%	?	-13%
SMILES	Pf growth 48h	HCV inhibitor	Pf growth 96h	AMA1-RON2 inh
Cc1ccc(NC(=O)C[n+]2cc(-c3ccc(C)cc3)n3c2CCC3)cc1	6.6µM*	?	1.9µM*	0%
COC(=O)c1sccc1NC(=O)COc1ccccc1Cl	46%	-16%	?	4%
O=C(c1ccc(C#Cc2ccccc2)o1)N1CCN(c2ccccn2)CC1	-19%	?	8.3µM*	-23%
CCCCn1c(SC(C)C(N)=O)nc2cc(C(=O)OC)ccc2c1=O (stereo not given)	5%	?	?	4%
CCN1CCN(C(c2ccccc2)c2nnnn2Cc2ccc(OC)cc2)CC1 (stereo not given)	1%	-27%	5.2µM*	0%
Cc1nnc(Sc2cc(C(=O)NCCCN(C)Cc3ccccc3)c3ccccc3n2)s1	?	-13%	2.1µM*	16%
COc1ccc(OC)c(N(CC(=O)N2CCCC2)S(=O)(=O)c2ccc(OC)c(OC)c2)c1	?	26%	/	13%
Cc1ccc(S(=O)(=O)/N=C(/Nc2cccc3ccccc23)c2ccc(F)cc2)cc1	19%	?	17%	-6%
O=C(CSc1ccc(S(=O)(=O)N2CCOCC2)cn1)Nc1ccc(OC(F)F)cc1	-24%	6%	-13%	4%
Cc1c(NS(=O)(=O)c2ccc3nc(COc4ccccc4Cl)[nH]c3c2)c(=O)n(-c2ccccc2)n1C	?	7%	?	-8%
COc1cccc(-c2cccc(NC(=O)C3CCN(CCCn4cccn4)CC3)c2)c1	/	/	/	11%
CCc1cccc2c(C(=O)CN3C(=O)NC4(CCc5ccccc54)C3=O)c[nH]c12 (stereo not given)	?	?	?	-4%
C[n+]1c2n(c3ccccc31)N=C(c1ccccc1)CS2	2.1µM*	-17%	?	3%
Cc1onc(C(=O)N2C(C)CCCC2C)c1[N+](=O)[O-] (stereo not given)	8%	9%	?	14%
Cc1ccc(C(=O)CCC(=O)Nc2ccc(Cl)c(S(=O)(=O)Nc3cccc(Cl)c3)c2)cc1	5%	14%	31%	-4%
Cc1cc(Nc2ccccc2Cl)nc(-c2ccccc2O)n1	?	?	?	-4%
O=C(NC1CC1)c1cccc(Nc2ccc(-c3ccc4c(c3)OCCO4)nn2)c1	?	10µM*	13%[5.75 µM]	-16%
CC(=O)C(Cc1ccccc1)NC(=O)COc1ccc2c(c1)OCO2 (stereo not given)	/	-14%	/	-3%
CC(NC(=O)c1ccc(F)cc1)C(c1cccs1)N1CCN(C)CC1 (stereo not given)	-15%	-13%	1%	0%
O=C1NC(c2ccccc2)=C(c2ccc3ccccc3n2)C(c2ccc(F)cc2)N1 (stereo not given)	5.2µM*	?	4.1µM*	-6%
CN1CCN(C(=O)c2cc3cc(Cl)ccc3[nH]2)CC1	-11%	4%	10µM*	8%
Cc1nc(-c2cc(-c3nc(-c4cc(C(F)(F)F)cc(C(F)(F)F)c4)no3)no2)cs1	24%	10%	31%	-2%
O=C(CN(C(=O)c1csnn1)c1ccc(Cl)cc1)NCCc1ccccc1	13µM*	-2%	?	-5%
COc1ccccc1N(C)S(=O)(=O)c1ccc(C(=O)N2CCCc3ccccc32)cc1	13µM*	?	?	-26%
CCC1=Nc2cc(C(=O)NCc3ccco3)ccc2Sc2ccc(C)cc21	1.3µM*	?	25%	-12%

Source: PubChem
